For some assays here: Results with a measured potency or affinity are listed apart.
Legend:
Design in all cases: scale not given: direction of the effect not stated beside the values
[1] = target: Protein translocase subunit SecA (Escherichia coli (strain K12)) (UniProt P10408); assay: Assay to Identify E. coli SecA ATPase Inhibitors; format: functional; settings: 30 µM
[2] = target: T1, Ubiquitin-activating enzyme e1, putative (Leishmania donovani (strain BPK282A1)) (UniProt E9BSI1); assay: Leishmania donovani Ubiquitin Activating Enzyme (LdE1); format: functional; settings: 30 µM
T1 sequence (whole entry): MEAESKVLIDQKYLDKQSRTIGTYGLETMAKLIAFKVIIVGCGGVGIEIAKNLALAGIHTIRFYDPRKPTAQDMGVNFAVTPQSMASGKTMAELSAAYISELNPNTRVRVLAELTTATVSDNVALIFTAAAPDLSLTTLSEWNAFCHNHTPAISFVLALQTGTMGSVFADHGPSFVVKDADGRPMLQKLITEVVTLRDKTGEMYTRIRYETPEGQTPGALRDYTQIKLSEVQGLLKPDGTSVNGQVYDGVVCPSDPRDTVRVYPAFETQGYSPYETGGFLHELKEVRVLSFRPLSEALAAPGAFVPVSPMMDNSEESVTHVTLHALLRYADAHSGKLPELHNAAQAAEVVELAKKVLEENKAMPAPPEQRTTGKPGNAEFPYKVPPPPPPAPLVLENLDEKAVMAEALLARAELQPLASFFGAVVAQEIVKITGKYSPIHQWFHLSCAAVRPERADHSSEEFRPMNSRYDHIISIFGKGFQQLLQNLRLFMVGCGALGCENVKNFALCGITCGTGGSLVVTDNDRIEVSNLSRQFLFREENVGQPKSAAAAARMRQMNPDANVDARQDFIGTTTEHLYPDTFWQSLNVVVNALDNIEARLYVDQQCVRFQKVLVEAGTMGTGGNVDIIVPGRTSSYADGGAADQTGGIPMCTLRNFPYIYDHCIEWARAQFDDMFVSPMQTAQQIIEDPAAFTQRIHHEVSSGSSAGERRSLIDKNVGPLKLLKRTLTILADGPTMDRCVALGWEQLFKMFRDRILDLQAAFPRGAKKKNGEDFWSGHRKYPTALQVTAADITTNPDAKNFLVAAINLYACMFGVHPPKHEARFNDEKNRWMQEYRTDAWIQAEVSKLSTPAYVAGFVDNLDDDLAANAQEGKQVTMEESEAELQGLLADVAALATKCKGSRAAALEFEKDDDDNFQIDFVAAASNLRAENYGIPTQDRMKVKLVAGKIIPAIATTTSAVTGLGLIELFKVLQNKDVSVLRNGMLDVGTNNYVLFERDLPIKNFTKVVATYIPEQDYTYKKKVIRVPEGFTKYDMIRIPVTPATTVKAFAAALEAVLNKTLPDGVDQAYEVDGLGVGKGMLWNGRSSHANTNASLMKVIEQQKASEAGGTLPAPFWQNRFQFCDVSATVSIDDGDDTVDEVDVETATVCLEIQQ

[3] = target: AMP-activated protein kinase, AMPK (Homo sapiens) (UniProt P54646+O43741+P54619+Q9UGJ0+Q9Y478+Q13131+Q9UGI9); assay: AMP-dependent Kinase enzyme assay. An in vitro enzyme assay that detects ADP turnover that is directly proportional to AMPK activity. This uses naive AMPK that is activated during the assay with MK-8722; format: functional; settings: 30 µM
[4] = target: Sialic acid-binding Ig-like lectin 9 (Homo sapiens) (UniProt Q9Y336); assay: Hs-Siglec9 ALPHAscreen SOP 20170721; settings: 10 µM
Trypanosoma cruzi = assay: Trypanosoma cruzi phosphomannomutase and mannose-1-phosphate guanylyltransferase assay; format: functional; settings: 10 µM
[5] = target: T2, Arginase-2, mitochondrial (Homo sapiens) (UniProt P78540); assay: in vitro enzyme assay to detect the production of urea directly proportional to the activity of Arginase II; format: functional; settings: 33.3 µM; also: in the data most compounds retested in dose-response had high values
T2 sequence (whole entry): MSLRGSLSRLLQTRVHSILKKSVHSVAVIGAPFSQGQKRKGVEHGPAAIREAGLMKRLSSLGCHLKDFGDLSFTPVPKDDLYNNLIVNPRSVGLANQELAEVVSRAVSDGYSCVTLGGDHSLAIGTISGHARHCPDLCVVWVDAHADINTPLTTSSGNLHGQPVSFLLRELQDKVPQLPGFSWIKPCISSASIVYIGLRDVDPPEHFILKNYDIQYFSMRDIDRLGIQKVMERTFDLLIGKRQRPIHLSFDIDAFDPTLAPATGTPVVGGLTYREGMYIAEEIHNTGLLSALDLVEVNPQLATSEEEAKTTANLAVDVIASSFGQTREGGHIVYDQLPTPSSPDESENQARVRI

[6] = target: T3, Proteasome subunit beta (Trypanosoma cruzi) (UniProt O96673); assay: Trypanosoma cruzi proteasome chymotrypsin-like activity (TcProtChymo) assay.; also: in the data most compounds retested in dose-response had high values; format: functional; settings: 9.37 µM
T3 sequence (whole entry): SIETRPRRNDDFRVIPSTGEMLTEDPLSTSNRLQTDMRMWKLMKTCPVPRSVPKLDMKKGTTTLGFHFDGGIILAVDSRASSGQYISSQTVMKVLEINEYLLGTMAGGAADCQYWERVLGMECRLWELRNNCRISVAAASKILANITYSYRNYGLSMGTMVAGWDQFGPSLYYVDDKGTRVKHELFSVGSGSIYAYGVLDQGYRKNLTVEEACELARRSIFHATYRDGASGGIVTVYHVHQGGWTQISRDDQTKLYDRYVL

Homo sapiens = organism: Homo sapiens; assay: To identify inhibition of the IFN signalling (Jak-Stat) pathway via expression of an eGFP reporter gene under the control of an IFN-stimulated response element (ISRE) containing MxA promoter.; format: functional; settings: 30 µM
[7] = target: T4, Tyrosyl-tRNA synthetase, putative (Trypanosoma cruzi (strain CL Brener)) (UniProt Q4DSP6); assay: Trypanosoma cruzi tyrosyl tRNA synthetase (TcYRS) _High Tyrosine SOP; format: functional; settings: 30 µM; also: in the data most compounds retested in dose-response had high values
T4 sequence (whole entry): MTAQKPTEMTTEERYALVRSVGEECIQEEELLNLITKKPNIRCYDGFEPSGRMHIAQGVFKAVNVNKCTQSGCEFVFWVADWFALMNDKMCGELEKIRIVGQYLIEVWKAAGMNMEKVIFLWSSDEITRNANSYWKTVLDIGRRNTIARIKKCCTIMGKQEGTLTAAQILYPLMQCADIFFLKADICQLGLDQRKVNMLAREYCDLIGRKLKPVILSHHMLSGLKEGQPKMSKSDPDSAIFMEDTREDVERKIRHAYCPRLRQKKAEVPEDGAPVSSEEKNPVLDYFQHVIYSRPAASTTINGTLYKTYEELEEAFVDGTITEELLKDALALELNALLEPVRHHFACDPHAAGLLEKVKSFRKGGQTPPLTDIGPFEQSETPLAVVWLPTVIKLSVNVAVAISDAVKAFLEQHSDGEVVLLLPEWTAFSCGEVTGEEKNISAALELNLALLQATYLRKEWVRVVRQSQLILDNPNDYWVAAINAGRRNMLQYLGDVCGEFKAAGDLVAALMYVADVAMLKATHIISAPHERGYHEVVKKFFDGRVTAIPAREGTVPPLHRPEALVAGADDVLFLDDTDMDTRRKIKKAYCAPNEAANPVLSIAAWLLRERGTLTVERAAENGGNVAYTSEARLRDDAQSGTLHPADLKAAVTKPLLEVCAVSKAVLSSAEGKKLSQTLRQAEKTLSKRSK

[8] = target: T4, Tyrosyl-tRNA synthetase, putative (Trypanosoma cruzi (strain CL Brener)); assay: Trypanosoma cruzi tyrosyl tRNA synthetase (TcYRS) SOP; format: functional; settings: 30 µM
[9] = target: Chromo domain-containing protein 1 (Saccharomyces cerevisiae (strain ATCC 204508 / S288c) (Baker's yeast)) (UniProt P32657); assay: ScCHD-1 Enzyme Inhibition Assay; format: functional; settings: 30 µM; also: in the data most compounds retested in dose-response had high values
Chain of Chromo domain-containing protein 1 (Saccharomyces cerevisiae (strain ATCC 204508 / S288c) (Baker's yeast)) (P32657 whole entry, the tested form may be a part): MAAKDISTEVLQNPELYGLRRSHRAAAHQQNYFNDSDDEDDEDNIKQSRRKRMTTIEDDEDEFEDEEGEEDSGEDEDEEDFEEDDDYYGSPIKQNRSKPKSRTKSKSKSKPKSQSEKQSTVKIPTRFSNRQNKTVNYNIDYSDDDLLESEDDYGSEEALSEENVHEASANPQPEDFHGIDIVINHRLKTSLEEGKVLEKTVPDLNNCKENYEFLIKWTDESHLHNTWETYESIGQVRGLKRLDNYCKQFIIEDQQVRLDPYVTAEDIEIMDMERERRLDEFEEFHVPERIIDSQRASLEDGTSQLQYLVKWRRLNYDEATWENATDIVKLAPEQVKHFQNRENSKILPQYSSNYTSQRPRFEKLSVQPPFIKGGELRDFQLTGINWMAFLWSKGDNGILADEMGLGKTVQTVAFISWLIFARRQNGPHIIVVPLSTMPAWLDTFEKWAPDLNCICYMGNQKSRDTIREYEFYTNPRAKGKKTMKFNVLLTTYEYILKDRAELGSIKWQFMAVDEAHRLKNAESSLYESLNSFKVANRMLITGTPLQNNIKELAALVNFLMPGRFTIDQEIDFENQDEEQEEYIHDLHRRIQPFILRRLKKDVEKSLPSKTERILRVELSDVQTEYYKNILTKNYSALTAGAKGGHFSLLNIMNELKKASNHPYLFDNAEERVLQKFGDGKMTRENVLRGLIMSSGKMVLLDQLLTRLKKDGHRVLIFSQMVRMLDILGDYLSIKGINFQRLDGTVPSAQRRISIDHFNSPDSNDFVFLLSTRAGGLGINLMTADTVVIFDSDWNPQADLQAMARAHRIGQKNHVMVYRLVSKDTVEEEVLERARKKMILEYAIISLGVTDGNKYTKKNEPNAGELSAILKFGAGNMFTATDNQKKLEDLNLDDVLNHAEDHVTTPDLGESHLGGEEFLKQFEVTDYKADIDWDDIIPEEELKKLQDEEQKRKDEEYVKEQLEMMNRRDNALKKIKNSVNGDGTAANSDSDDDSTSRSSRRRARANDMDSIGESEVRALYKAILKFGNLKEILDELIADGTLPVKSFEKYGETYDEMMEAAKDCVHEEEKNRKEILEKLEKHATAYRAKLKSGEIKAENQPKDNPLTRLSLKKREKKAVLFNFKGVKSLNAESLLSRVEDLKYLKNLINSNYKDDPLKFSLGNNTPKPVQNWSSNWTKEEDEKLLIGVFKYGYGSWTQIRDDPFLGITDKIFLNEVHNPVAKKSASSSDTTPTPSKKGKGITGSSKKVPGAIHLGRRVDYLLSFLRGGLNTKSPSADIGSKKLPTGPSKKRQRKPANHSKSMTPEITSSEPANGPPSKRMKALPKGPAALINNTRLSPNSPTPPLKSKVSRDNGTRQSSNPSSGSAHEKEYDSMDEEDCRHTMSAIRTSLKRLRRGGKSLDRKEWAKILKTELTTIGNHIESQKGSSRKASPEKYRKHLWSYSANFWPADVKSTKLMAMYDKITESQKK

Chain of Protein translocase subunit SecA (Escherichia coli (strain K12)) (P10408 whole entry): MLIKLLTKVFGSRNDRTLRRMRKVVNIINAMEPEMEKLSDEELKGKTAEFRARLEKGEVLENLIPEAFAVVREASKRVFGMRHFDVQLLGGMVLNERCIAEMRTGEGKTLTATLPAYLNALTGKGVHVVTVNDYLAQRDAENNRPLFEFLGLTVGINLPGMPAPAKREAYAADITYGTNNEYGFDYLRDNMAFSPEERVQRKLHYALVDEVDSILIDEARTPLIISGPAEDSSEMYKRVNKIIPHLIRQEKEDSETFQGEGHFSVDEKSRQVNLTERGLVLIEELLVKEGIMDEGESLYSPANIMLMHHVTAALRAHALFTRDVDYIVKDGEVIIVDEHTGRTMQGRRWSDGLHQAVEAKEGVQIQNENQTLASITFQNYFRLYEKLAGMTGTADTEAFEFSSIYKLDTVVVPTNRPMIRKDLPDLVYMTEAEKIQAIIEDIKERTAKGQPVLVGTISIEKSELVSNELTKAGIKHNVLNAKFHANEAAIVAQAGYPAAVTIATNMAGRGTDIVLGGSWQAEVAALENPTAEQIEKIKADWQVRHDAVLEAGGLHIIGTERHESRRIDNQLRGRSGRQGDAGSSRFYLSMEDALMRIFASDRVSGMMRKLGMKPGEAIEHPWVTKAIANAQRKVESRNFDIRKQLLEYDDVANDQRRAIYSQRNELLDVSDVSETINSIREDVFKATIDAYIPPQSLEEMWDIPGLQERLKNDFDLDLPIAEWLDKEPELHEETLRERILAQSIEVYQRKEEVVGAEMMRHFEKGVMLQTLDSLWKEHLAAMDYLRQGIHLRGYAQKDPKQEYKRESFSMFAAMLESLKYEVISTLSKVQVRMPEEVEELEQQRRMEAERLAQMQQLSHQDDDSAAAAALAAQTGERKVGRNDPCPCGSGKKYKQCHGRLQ
Chain of Sialic acid-binding Ig-like lectin 9 (Homo sapiens) (Q9Y336 whole entry): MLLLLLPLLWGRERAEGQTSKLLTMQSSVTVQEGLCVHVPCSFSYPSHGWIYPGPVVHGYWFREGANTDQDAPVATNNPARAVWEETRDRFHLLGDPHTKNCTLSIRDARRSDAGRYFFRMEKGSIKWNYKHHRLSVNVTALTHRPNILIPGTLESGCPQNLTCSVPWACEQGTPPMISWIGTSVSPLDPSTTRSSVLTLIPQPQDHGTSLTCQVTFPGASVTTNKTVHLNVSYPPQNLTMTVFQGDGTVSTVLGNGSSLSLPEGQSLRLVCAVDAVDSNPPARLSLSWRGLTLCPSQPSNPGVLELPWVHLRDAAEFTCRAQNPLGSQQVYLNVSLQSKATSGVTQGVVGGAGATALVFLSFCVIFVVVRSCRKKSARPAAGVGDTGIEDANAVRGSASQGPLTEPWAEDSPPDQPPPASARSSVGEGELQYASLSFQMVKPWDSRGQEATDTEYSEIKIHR

Compound	Percent Effect [1]	Percent Effect [2]	Percent Effect [3]	Percent Effect [4]	Percent Effect (Trypanosoma cruzi)	Percent Effect [5]	Percent Effect [6]	Percent Effect (Homo sapiens)	Percent Effect [7]	Percent Effect [8]	Percent Effect [9]
O=C(c1ccc2c(c1)OCO2)N1CCCC(n2cccn2)C1 (configuration not stated)	-1.59%	10.8%	-7.46%	-3.52%	7.64%	-4.01%	3.24%	27.9%	8.37%	11.1%	-7.12%
CC(C)CCN1Cc2c(C(=O)O)ncn2-c2ccccc2S1(=O)=O	0.538%	16.2%	16.3%	-10.3%	-3.42%	0.319%	10.7%	10.4%	4.32%	10.3%	-8.5%
Cc1cc(CN2CCN(C(=O)c3sccc3C(C)C)CC2)no1	-1.68%	2.6%	4.01%	0.935%	4.41%	4.84%	1.86%	5.54%	2.86%	7.06%	-3.8%
CC(NC(=O)CNCCn1cccn1)c1ccc2c(c1)CCCC2 (configuration not stated)	-8.2%	13%	-1.74%	15.8%	3.37%	-6.41%	9.46%	-3.61%	12.6%	26.8%	-9.3%
O=c1c2ccccc2nc2n1CCN(Cc1cccs1)CC2	-2.59%	20.3%	9.44%	0.538%	1.98%	-4.41%	17%	23.7%	5.38%	14.3%	-12.4%
CCOCC1CN(S(C)(=O)=O)Cc2cnn(C)c21 (configuration not stated)	-0.898%	16%	-7.73%	10.1%	5.79%	-43.9%	10.8%	-2.61%	4.17%	12.5%	-7.93%
O=C(Cc1ccsc1)NCC1OCCc2cn(CC3CC3)nc21 (configuration not stated)	-2.34%	7.79%	4.36%	-0.104%	-3.06%	4.52%	9.92%	10.1%	8.47%	8.97%	-0.722%
Fc1ccc(CN2CCC(c3n[nH]c4nccnc34)CC2)cc1F	-3.35%	9.46%	4.38%	-4.91%	0.593%	-1.16%	19.8%	7.61%	1.07%	6.49%	-18.1%
Cc1cc(-c2cnc(NCc3cccnc3)nc2C(C)C)on1	-6.62%	2.67%	40.6%	-1.45%	-3.74%	-2.1%	3.79%	56.7%	1.06%	1.28%	-1.52%
Cc1nn(C)c(Cl)c1C1CCCN1c1ncnc2sccc12 (configuration not stated)	-6.84%	-2.67%	-2.13%	8.98%	5.36%	7.29%	1.4%	35.8%	0.546%	3.7%	0.644%
Cc1ccccc1CN1CCC(NCC2CNc3ccnn3C2)CC1 (configuration not stated)	-0.777%	0%	-17.1%	-4.24%	1.27%	1.24%	11.4%	-3.35%	6.45%	13.6%	-5.59%
CC(=O)N(Cc1ncc(C(C)C)o1)C1CCN(CCn2cccn2)C1 (configuration not stated)	0.67%	10.8%	-13.2%	0.985%	2.69%	0.924%	18.9%	-1.48%	14.8%	1.22%	-4.25%
O=C(NCCc1nnc2n1CCC2)NC1(c2cccc(F)c2)CC1	-3.06%	15.8%	4.44%	-2.57%	-3.6%	-3.55%	14.1%	11%	0%	10.4%	-3.66%
CN1CC(=O)N(c2cnn(C)c2)CC12CCN(Cc1ccccc1)C2 (configuration not stated)	-4.4%	5.48%	-2.44%	7.88%	10.3%	-4.39%	4.02%	-7.57%	5.21%	8.64%	-4.55%
COc1ccc(C)cc1CNCc1ccc(-n2nc(C)cc2C)nc1	0.678%	10.5%	3.46%	0.511%	-2.82%	1.15%	12.2%	22.1%	3.43%	17.1%	-9.32%
O=C(NCc1csc(Br)c1)c1ccncc1	-2.58%	19%	5.52%	2.28%	0.103%	2.8%	11.3%	21.8%	-1.04%	15.2%	-29.5%
CN(C)C(=O)Cc1nc(CN2CCn3c(nnc3C3CC3)C2)cs1	-3.93%	16.2%	2.91%	3.53%	2.14%	-2.4%	10.8%	7.25%	5.94%	15.8%	-2.27%
O=C(Cn1c(=O)n(Cc2ccco2)c2ncccc21)NC1CCCCC1	-8.09%	14.9%	-4.42%	11.5%	8.5%	-4.41%	18.6%	3.85%	6.45%	14.3%	53%
Cc1cc(N(C)Cc2noc(C)n2)n2nc(C)c(C)c2n1	-2.12%	9.72%	-8.49%	-4.19%	-1.07%	3.97%	15.6%	9.15%	4.21%	10.3%	-4.2%
CC(O)CN1CCN(Cc2csc(-c3ncccn3)n2)CC1 (configuration not stated)	1.21%	7.89%	-3.51%	-8.16%	-3.02%	3.55%	24.6%	16.8%	5.32%	15.6%	-4.73%
Cc1cnn(C2CCCN(C(=O)CCc3nccs3)C2)c1 (configuration not stated)	-2.71%	16.2%	-1.11%	0.709%	-8.4%	1.2%	17.3%	16.1%	2.46%	3.7%	-3.34%
CCn1cc(CN2CC3CCCN3C[C@H]2C)c(C)n1 (some centres not stated)	-2.31%	9.46%	3.58%	-8.58%	-1.98%	-2.09%	20.3%	2%	4.3%	9.09%	-14.7%
